HIF act: HIF pathway transcriptional activation; U2OS HRE-luciferase reporter, luminescence; normalized: DMSO 0%, desferrioxamine 100%; activation, % at 7.5 µM (by protocol); hit rate 0.32% among 300,000; AID 1910;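 active = mean activation of at least 10% of the iron chelator positive control signal, with at least half of replicates also reaching 10%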
KLK7 zymogen act: activates the human kallikrein-7 zymogen; purified proKLK7, EDANS-DABCYL substrate fluorescence; 100% is mature enzyme control, 0% vehicle; activation, % at 7 µM; P49862; hit rate 0.9% among 370,000;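 active = activation above the mean of all tested compounds plus 3 SD, computed per campaign excluding outliers beyond control limits, cut at about 13% in these data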
GC-B act: GC-B (human) receptor activation | HEK293-GC-B cells, CNP EC30, cGMP TR-FRET; 0% at EC30 CNP, 100% saturating CNP | hit rate 0.11% among 370,000 | P20594 | activation, % at 10 µM;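 active = activation at 10 µM reaching about 35% in either raw or pattern-adjusted values, limit read from the data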
Target sequence (P20594 whole entry, looked up): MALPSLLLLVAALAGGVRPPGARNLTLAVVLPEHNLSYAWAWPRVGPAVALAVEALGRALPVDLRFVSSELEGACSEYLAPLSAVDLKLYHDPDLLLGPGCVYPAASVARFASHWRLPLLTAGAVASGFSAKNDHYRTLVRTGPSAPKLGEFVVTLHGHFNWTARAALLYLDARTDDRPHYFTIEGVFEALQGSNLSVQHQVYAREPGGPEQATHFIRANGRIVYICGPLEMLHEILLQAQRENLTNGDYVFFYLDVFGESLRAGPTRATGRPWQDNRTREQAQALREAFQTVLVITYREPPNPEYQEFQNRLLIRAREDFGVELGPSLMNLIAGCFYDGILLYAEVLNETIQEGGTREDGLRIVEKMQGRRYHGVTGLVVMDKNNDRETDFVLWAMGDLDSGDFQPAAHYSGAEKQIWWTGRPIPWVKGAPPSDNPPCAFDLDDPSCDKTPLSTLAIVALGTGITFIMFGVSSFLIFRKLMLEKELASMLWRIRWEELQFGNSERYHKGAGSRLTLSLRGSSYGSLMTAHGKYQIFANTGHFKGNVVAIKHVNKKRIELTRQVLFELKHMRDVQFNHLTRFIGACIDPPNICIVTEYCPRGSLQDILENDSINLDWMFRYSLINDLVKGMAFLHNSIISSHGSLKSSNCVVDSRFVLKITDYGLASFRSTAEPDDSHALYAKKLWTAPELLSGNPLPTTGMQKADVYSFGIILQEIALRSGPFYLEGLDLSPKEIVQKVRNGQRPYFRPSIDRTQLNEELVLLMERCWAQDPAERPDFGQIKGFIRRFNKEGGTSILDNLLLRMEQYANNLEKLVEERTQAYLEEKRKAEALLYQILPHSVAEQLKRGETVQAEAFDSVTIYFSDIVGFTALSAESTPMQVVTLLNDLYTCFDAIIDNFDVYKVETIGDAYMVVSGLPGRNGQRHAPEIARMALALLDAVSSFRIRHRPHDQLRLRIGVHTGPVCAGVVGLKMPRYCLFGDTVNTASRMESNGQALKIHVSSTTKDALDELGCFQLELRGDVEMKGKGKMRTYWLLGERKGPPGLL
GC-A act: GC-A (human) enzyme activation; HEK293 GC-A cells, cGMP TR-FRET, EC30 ANP; 0% at EC30 ANP, 100% saturating ANP; activation, % at 10 µM; hit rate 0.14% among 370,000; in the data active = activation above about 40%
KLK7 act conf: proKLK7 activation, confirmation. shares compounds with KLK7 zymogen act. purified proKLK7, EDANS-DABCYL substrate fluorescence; scaled: vehicle 0, mature enzyme 100. activation, % at 7 µM. hit rate 68% among 3,200;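 active = activation, as change over the incubation, above the mean of all tested compounds plus 3 SD, cut at about 13% in these data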
EDANS interfere: counter-screen for kallikrein-7 activators: EDANS-DABCYL optical interference; EDANS-DABCYL substrate fluorescence interference, no enzyme, 4 h; solvent 0%, active enzyme control 100%; activation, % at 7 µM; shares compounds with KLK7 zymogen act; hit rate 80% among 3,200;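 active = activation above the all-compound mean plus 3 SD, ignoring values outside control-based bounds, cut at about 4.8% in these data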;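 also: value is the 4 h activation minus the activation read at time zero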
K7 EDANS ctr: optically interferes with EDANS-DABCYL fluorescence, kallikrein-7 activator counter-screen. shares compounds with KLK7 zymogen act. EDANS-DABCYL peptide fluorescence interference, no enzyme. EC50, µM. hit rate 20% among 250;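 active = compounds that raise the fluorescence signal in this interference counterscreen, with EC50 at or below 10 µM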;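 also: intact quenched peptide substrate alone read at 355 nm excitation and 520 nm emission; signal is fluorescence gain from T0 to T4 after four hours at room temperature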
* marks the source's active call; other numbers are inactive results; i = inactive; · = not tested or not shown. This is a sample that favours compounds with a hit; in the whole collection about 1.3% have one here.

SMILES | HIF act | KLK7 zymogen act | GC-B act | GC-A act | KLK7 act conf | EDANS interfere | others
Nc1c(C(=O)NCCN2CCOCC2)c2nc3ccccc3nc2n1-c1cccc(F)c1 | -0.4 | 30.4* | -1.4 | 4.3 | -70.6 | -73.0
CN(C(=O)C1CCCO1)c1nnc(-c2ccccn2)s1 (stereo not given) | 1.8 | 98.5* | 5.1 | -1.8 | 94.1* | 94.8*
COc1ccc(-n2c(COc3ccc(Cl)cc3)nnc2SCc2nc3ccccc3[nH]2)cc1 | · | 0.6 | -7.2 | -11.6 | · | ·
CN(C(=O)C1CCOC1)c1nnc(-c2ccccn2)s1 (stereo not given) | 1.7 | 40.5* | -1.2 | 1.8 | 49.8* | 47.6*
CC(C)c1cc(C(C)C)c(S(=O)(=O)NCC(=O)N2CCN(c3ncccn3)CC2)c(C(C)C)c1 | · | -0.1 | -10.6 | -3.2 | · | ·
CCCNC(=O)c1c(N)n(-c2cccc(OC)c2)c2nc3ccccc3nc12 | -0.6 | -40.3 | -0.8 | 3.1 | · | ·
CC(=O)Oc1ccc(-c2cc3ccccc3oc2=O)cc1 | 2.0 | -4.2 | 0.9 | 8.5 | · | ·
CCOc1ccccc1C1NC(=O)c2ccccc2N1 (stereo not given) | · | 13.2* | 7.1 | 3.1 | 12.6* | 11.9*
COc1ccc(Oc2c(C)oc3c(CN4CCOCC4)c(O)ccc3c2=O)cc1 | 0.0 | 7.3 | 2.9 | 1.6 | · | ·
COc1cc2c(cc1OC)C(C1C(=O)CC(C)CC1=O)N(C(=O)CCl)CC2 (stereo not given) | 0.0 | 213.2* | 9.8 | 5.0 | 8.8 | 9.7*
CC(C)(C)NC(=O)NC(=O)CN1c2cccc3cccc(c23)S1(=O)=O | -1.6 | 0.6 | 5.2 | -4.8 | · | ·
Cc1cccn2c(=O)c3cc(C(=O)O)n(C)c3nc12 | -0.1 | 20.6* | -1.3 | -2.3 | 49.0* | 48.2*
Cc1cc(=O)[nH]c(SCC(=O)Nc2ccc(F)c(F)c2)n1 | · | 0.0 | -8.3 | -0.4 | · | ·
COc1cccc(CNC(=S)Nc2ccc3c(c2)c(=O)n(C)n3Cc2ccc(F)cc2)c1 | · | -12.2 | 11.9 | 4.2 | · | ·
COC(=O)CNC(=O)CN1c2cccc3cccc(c23)S1(=O)=O | -5.0 | 23.4* | 0.0 | -5.3 | 17.0* | 17.5*
Cc1nn(-c2ccc(F)cc2)c2sc(C(=O)OC3CCOC3=O)cc12 (stereo not given) | -1.0 | 20.2* | -2.7 | 10.0 | 24.5* | 22.6*
OCCNc1c2ccccc2nc2c(F)c(F)c(F)c(F)c12 | 0.0 | 17.6* | -5.7 | -10.4 | 19.0* | 8.6* | K7 EDANS ctr=>69.5
O=C(C1CCN(S(=O)(=O)c2ccc3[nH]c(=O)oc3c2)CC1)N1CCCN(Cc2ccccc2)CC1 | · | 0.5 | 2.1 | 2.2 | · | ·
CC(=O)Nc1ccc2nc(NC(=O)c3cccs3)sc2c1 | 0.5 | 0.8 | -0.8 | -0.9 | · | ·
COC(=O)C1=CN(Cc2ccc(OC)c(OC)c2)C=C(C(=O)OC)C1c1ccc(O)cc1 | -1.0 | 20.6* | 6.5 | 1.5 | -147.2 | -167.9
COC(=O)[C@]12C[C@H](CC(=O)NCCc3ccccc3OC)C(=O)N(Cc3cccc4ccccc34)C1=C[C@H](C(C)C)O[C@@H]2C1CC1 | · | 0.5 | 0.3 | -9.2 | · | ·
CCOC(=O)C1=C(C)Nc2ncnn2C1/C=C/c1ccccc1 (stereo not given) | 1.4 | 0.0 | -8.2 | 36.5 | · | ·
Cc1cc(=O)oc2cc3c(cc12)OCCN3 | -1.0 | 67.4* | -6.3 | 0.3 | 76.3* | 82.6*
Cc1ccc(S(=O)(=O)NN2C(=O)c3ccccc3NC2c2ccccc2O)cc1 (stereo not given) | -0.2 | 2.7 | -0.2 | -1.8 | · | ·
CCCc1cn(-c2ccc3c(c2)[C@]2(CC(=O)N(C)C2c2ccccc2)C(=O)N3CC(C)C)nn1 (stereo not given in full) | · | 0.5 | 3.4 | 1.3 | · | ·
SMILES | HIF act | KLK7 zymogen act | GC-B act | GC-A act | KLK7 act conf | EDANS interfere | others
COc1ccc(C(CCOC(=O)Oc2ccccc2)c2cc(OC)c(OC)c(OC)c2)cc1 (stereo not given) | · | -0.1 | 4.5 | 0.8 | · | ·
COCCCn1c(=N)c(C(N)=S)cc2c(=O)n3cccc(C)c3nc21 | 0.8 | 35.4* | -1.5 | 14.9 | 21.4* | 24.3*
O=C(CCc1nc2sc3c(c2c(=O)[nH]1)CCCC3)NCCOc1ccccc1 | -0.1 | 0.3 | -5.4 | -3.7 | · | ·
Cc1ccc2nc(N3CCN(CCO)CC3)nc(-c3ccccc3)c2c1 | -1.1 | 20.5* | 2.7 | -3.8 | 6.5 | 4.1*
C[C@]12c3[nH]c4cc(-c5ccco5)ccc4c3CCN1C(=O)[C@@H](CC(=O)NCCN1CCOCC1)C[C@@H]2C(=O)N1CCCCC1 | · | 134.3* | 0.7 | -4.8 | 62.6* | 60.6*
O=C(OCc1ccc(Br)cc1)c1cnc(Cl)c(Cl)c1 | 1.5 | -0.4 | -3.6 | 14.9 | · | ·
CCOc1ccc2c(c1)/C(=C(\C(Cl)=C(Cl)Cl)[N+](=O)[O-])N2 | 0.3 | 17.9* | 6.6 | 17.7 | 53.4* | 61.0*
O=c1c2cc(N3CCOCC3)ccc2[nH]c(=S)n1CCN1CCCC1 | 0.2 | 80.0* | 1.1 | 1.4 | 45.6* | 53.6*
CCNC(=O)/C(C#N)=C/c1c(N2CCN(c3ccccc3)CC2)nc2ccccn2c1=O | 0.3 | 14.0* | -0.6 | -0.3 | 18.5* | 15.8* | K7 EDANS ctr=i
O=C(N/N=C/c1c(O)ccc2ccccc12)Nc1ccccc1 | 0.2 | -14.8 | -7.2 | 2.6 | · | ·
N#CCC[C@H]1CC[C@]2(CCCN(c3ccccc3)C2)O1 | · | -0.1 | 5.9 | 4.6 | · | ·
COC(=O)[C@]12C[C@H](CC(=O)NCc3ccc(OC)c(OC)c3)C(=O)N(Cc3ccco3)C1=C[C@H](COCc1ccccc1)O[C@@H]2C | · | 0.3 | 5.1 | 2.8 | · | ·
C=CCNC1CCC12CCC(c1ccccc1)CC2 (stereo not given) | · | · | -5.2 | -0.2 | · | ·
CC(=O)Nc1cncc(-c2cccc(C(=O)NC3CC3)c2)n1 | · | -0.2 | 2.0 | 4.1 | · | ·
O=C1NC(c2ccco2)Nc2ccccc21 (stereo not given) | 1.6 | 16.0* | 2.9 | -2.5 | 16.8* | 17.9*
Cc1ccc(NS(=O)(=O)c2cc3c(cc2Cl)NC(=O)CO3)cc1C | · | · | -9.7 | -8.0 | · | ·
CCOc1ccc(C=NNC(=O)c2cc(-c3ccc(Cl)cc3)n[nH]2)cc1 | · | -3.7 | -8.6 | 2.1 | · | ·
O=C(N/N=C/c1c(O)ccc2ccccc12)c1ccc[n+](CCO)c1 | -0.4 | 0.5 | -2.6 | -4.2 | · | ·
COc1ccc(CCNC(=O)CN2c3cccc4cccc(c34)S2(=O)=O)cc1 | · | 2.2 | 1.8 | 0.7 | · | ·
NNC(=O)c1cc(Cl)ccc1Cl | -0.3 | -0.1 | 1.9 | 1.0 | · | ·
O=C(COc1ccc2c(-c3ccccc3)cc(=O)oc2c1)NCC1CCC(C(=O)O)CC1 (stereo not given) | 0.2 | -0.3 | 0.2 | 4.2 | · | ·
